Compound activity from PubChem BioAssay.
A selection: hits, their analogues and other compounds. The true share with any hit is near 0.74%.
TCR activator: activators of T cell receptors; primary human leukocytes, anti-CD3, IL-2 HTRF, 48 h; Potency, µM (doses to about 9.22 µM), for the others: at the top dose activation of IL-2 secretion, most hits filed as activators; 330,000 tested, under 10 active; AID 504894; active means well fitted activation curve with a large enough effect; further: % of control where 0% means no effect
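Readout: HTRF IL-2, Eu-cryptate/d2 antibody pair, 320nm excitation, 665nm emission. Stimulus: a-CD3 beads, no co-stimulation. Cells: primary human leukocytes. Exposure: 48 hr with compound.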
TSHR antag: blocks TSH signaling through the human TSH receptor; P16473; TSHR-expressing cells, TSH-stimulated cAMP HTRF, 2 h; stronger effect = lower value; activity change, negative = inhibition, % at 11.5 µM; 330,000 compounds, 0.2% hits;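 active means activity change below a set negative limit, meaning inhibition stronger than a set level, cut at about -70% in these data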; further: on the % scale 0 is the no-effect control and ±100 the full control effect
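Cell-based HTRF cAMP assay; TSHR cells + compound, TSH EC80 (4nM final), 2 h, 37 deg C. Lysis with anti-cAMP cryptate and cAMP-d2, 30 min RT, read 665/620 nm.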
Akt phos inh: inhibitors of Akt phosphorylation. Neuro2A IGF-stimulated pAkt S473 HTRF, 20 min; stronger effect = lower value. activity change, % for hits at 50 µM. 360,000 compounds, 0.32% hits; in the data active means activity change below about -80%; further: on the % scale 0 is the no-effect control and ±100 the full control effect
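Neuro2A cells (4,500/well, DMEM with 0.5% FBS) were treated with compound at a single 50 µM final concentration, stimulated with 6 nM IGF for 20 min at 37 °C, and lysed. Phospho-Akt Ser473 was read by HTRF as 665/615 ratio ×10^4.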
CCT modulator: cytosolic chaperonin activity modulation. purified chaperonin ATPase assay, HTRF ADP detection, 30 min. activity change, % (test concentration not listed), hits read low. 360,000 compounds, 0.3% hits; in the data active means activity change below about -30%; further: on the % scale 0 is the no-effect control and ±100 the full control effect
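TRiC (40 or 20 nM final, by batch activity) in 30 mM Tris pH 7.4, 100 mM KCl, 5 mM MgCl2, 1 mM DTT was treated with compound at 76 uM single dose, then 10 uM ATP, 30 min at 37 °C. ADP was read by HTRF Transcreener.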
An asterisk follows results filed as active; i = inactive; nt = not tested or not shown; [ ] = remark or other dose.

SMILES	TCR activator	TSHR antag	Akt phos inh	CCT modulator
CCCn1nc([N+](=O)[O-])c(C(C#N)c2nc3ccccc3s2)c(Cl)c1=O (stereo not given)	1%	-76*	i	1
NS(=O)(=O)c1ccc(CCNC(=O)c2cc(-c3ccccn3)nc3ccc(Br)cc23)cc1	-11%	-11	i	-32*
CC1CN(C(=O)CCN2C(=O)c3ccccc3C2=O)CC(C)O1 (stereo not given)	2%[46.1 µM]	1	-117%*	-2
NS(=O)(=O)c1ccc(CNC(=O)c2ccc(Cl)c(S(=O)(=O)NCc3ccccc3)c2)cc1	6%	-9	i	1
COc1cc(S(=O)(=O)n2ccc(C)n2)ccc1Cl	2%	-10	i	-48*
Cc1ccc2nc(NC(=O)CN(C)S(=O)(=O)c3cccc4nsnc34)sc2c1	-27%	-6	-101%*	0
N#Cc1c2n(c3c(=O)n(Cc4ccccc4Cl)cnc13)CCCCC2	0%	-4	i	-32*
Cc1ccc(CNC(=O)c2cc3c(=O)n(C)c4ccccc4c3n2C)cc1	2%	-5	i	-32*
COc1ccc(S(=O)(=O)N2CCCOC2CNC(=O)C(=O)NC2CCCC2)cc1 (stereo not given)	2%	-1	i	-6
CCc1ccc(S(=O)(=O)NCC2(N3CCOCC3)CCCCC2)cc1	-2%	-12	i	-2
Cc1nnc(SCC(=O)N2CCOCC2)c2ccccc12	4%	-9	-115%*	4
O=C(O)CCSCC(=O)Nc1c(C(=O)C2CC2)oc2ccccc12	-6%	-4	-100%*	1
CN(CC(=O)Nc1ccccc1Cl)C(=O)COC(=O)c1ccc(Cl)nc1	-5%	4	i	-3
CCOc1cc(C(=S)N2CCN(C)CC2)ccc1OCC(=O)N1CCOCC1	-4%	2	-112%*	-2
O=C(Nc1ccc(Br)c(Br)c1)C1CCCO1 (stereo not given)	3%	nt	i	2
COc1ccc(CNC(=O)COC(=O)CO/N=C(\C)c2ccc3c(c2)OCO3)cc1	7%	2	i	-1
O=c1[nH]c2nc(Br)[nH]c(=O)c2[nH]1	-9%	nt	i	-3
C(=N\n1cnnc1)/c1ccc(OCc2cccc3ccccc23)cc1	-1%	-1	-134%*	0
Cc1cc(C)c(C#N)c(Nc2cccc(C)c2C)n1	0%	-2	i	-44*
COc1cc(C(C(=O)NCc2ccccc2)N(C(=O)c2snc(C(N)=O)c2N)C2CCCC2)cc(OC)c1OC (stereo not given)	1%	-108*	i	-1
O=C1/C(=C\c2cc([N+](=O)[O-])ccc2O)SC(=S)N1Cc1ccc(Cl)cc1	10%	-83*	i	-1
COC(=O)C1CCN(c2ccc([N+](=O)[O-])cc2)CC1	7%	3	i	-66*
COc1cc(S(=O)(=O)n2ccc(C)n2)c(OC)cc1Cl	nt	5	i	-1
COc1cc(C(C)=O)ccc1OCC(=O)OCCCOC(=O)COc1ccc(C(C)=O)cc1OC	6%	-8	i	-2
Cn1c(CN2CCCC2)nc2cc(NC(=O)COc3ccccc3)ccc21	-8%	-2	-106%*	-1
SMILES	TCR activator	TSHR antag	Akt phos inh	CCT modulator
CCN(CC(=O)Nc1c(F)cccc1F)C(=O)c1ccc(N2C(=O)c3ccccc3C2=O)cc1	1%	-2	i	1
COc1cc(OC)c(C#N)c(S(=O)(=O)Cc2ccccc2)c1	-4%	0	i	-3
O=C(NC1CCCCC1)c1nc(-c2c(F)cccc2F)oc1-c1ccccc1	nt	nt	i	nt
COc1ccc(CN2CCN(Cc3ccc(Br)cc3)CC2)c(OC)c1OC	2%	-3	i	1
Cc1onc(-c2ccccc2)c1NC(=O)N(Cc1ccccc1)C(C)C	-1%	-117*	i	0
O=C(Nc1ccc2c(c1)nc1n2CCSC1)c1ccco1	nt	44	i	0
CC(c1ccncc1)C(C)c1ccncc1 (stereo not given)	-1%	1	i	-2
Cc1nnc(NC(=O)CSc2ccccc2N)s1	-9%	7	i	1
O=C(Cc1cccc(C(F)(F)F)c1)Nc1cc(S(=O)(=O)N2CCOCC2)ccc1N1CCCC1	4%	-9	i	-1
COc1ccc(C(=O)Nc2cccc(NC(=O)c3cccs3)c2)cc1OC	5%	-130*	i	0
COC(=O)c1cc(Br)ccc1NC(=O)Nc1ccc(C)cc1	-2%	nt	-115%*	0
